Inconclusive results are not listed. The source made the active and inactive calls. Calls come from the whole dose curve; as a rule, active = well fitted curve in the direction sought with a large enough effect; inconclusive = small, poorly fitted or top-dose-only effect, or another doubt; inactive = no such curve, though single readings can be large; an effect the other way counts as inactive or inconclusive.
Tests used:
[1] = qHTS of pediatric cancer cell lines to identify multiple opportunities for drug repurposing: Primary screen for DAOY cells (AID 1347090); note: nearly all actives have a fitted effect of over 55% in size
Summary of the method: (§1)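 Eight- or eleven-point concentration series, 48 h treatment at 37 degrees C in growth media; readout CellTiter-Glo luminescence. Potency and efficacy were taken from the concentration-response curves.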

[2] = qHTS of pediatric cancer cell lines to identify multiple opportunities for drug repurposing: Primary screen for SJ-GBM2 cells (AID 1347091)
Summary of the method: as §1

[3] = qHTS of pediatric cancer cell lines to identify multiple opportunities for drug repurposing: Primary screen for A673 cells (AID 1347092); note: nearly all actives have a fitted effect of over 45% in size
Summary of the method: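 Luminescence from CellTiter-Glo, taken after 15 min at room temperature, served as the proxy for metabolically active cells following 48 h treatment. Both potency and efficacy were taken from curves fitted to the titration data.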

[4] = qHTS of pediatric cancer cell lines to identify multiple opportunities for drug repurposing: Primary screen for BT-37 cells (AID 1347094)
Summary of the method: (§2)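 CRCs from 8- or 11-point titrations (lowest final 0.59 nM NPC, 0.78 nM MIPE). Cell viability: CellTiter-Glo after 48 h incubation, 15 min room-temperature development, luminescence imaging.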

[5] = qHTS of pediatric cancer cell lines to identify multiple opportunities for drug repurposing: Primary screen for NB-EBc1 cells (AID 1347095)
Summary of the method: as §2

[6] = qHTS of pediatric cancer cell lines to identify multiple opportunities for drug repurposing: Primary screen for U-2 OS cells (AID 1347096); note: nearly all actives have a fitted effect of over 50% in size
Summary of the method: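 Cells (500-1,000/well) in growth media were settled 5 h at 37 degrees C, then given compounds for 48 h. Viability was read as CellTiter-Glo luminescence. Primary runs used MIPE at 11 points (0.78 nM-46 µM) and NPC at 8 points (0.59 nM-46 µM); follow-ups used 11 points.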

[7] = qHTS of pediatric cancer cell lines to identify multiple opportunities for drug repurposing: Primary screen for Saos-2 cells (AID 1347097); note: nearly all actives have a fitted effect of over 40% in size
Summary of the method: as §2

[8] = qHTS of pediatric cancer cell lines to identify multiple opportunities for drug repurposing: Primary screen for SK-N-SH cells (AID 1347098); note: nearly all actives have a fitted effect of over 65% in size
Summary of the method: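 Cells (500-1,000/well) rested 5 h, then received compounds for 48 h; metabolically active cells were measured by CellTiter-Glo luminescence. Final concentrations spanned up to 46 µM (MIPE, 11-point) or 0.59 nM-46 µM (NPC, 8-point) in primary screens, 11-point in follow-ups.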

[9] = qHTS of pediatric cancer cell lines to identify multiple opportunities for drug repurposing: Primary screen for SK-N-MC cells (AID 1347093)
Summary of the method: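 Metabolically active cells were quantified by ATP-dependent luminescence (CellTiter-Glo, 15 min at room temperature) following 48 h treatment. Cells had been plated at 500-1,000 per well and settled for 5 h beforehand.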

[10] = qHTS of pediatric cancer cell lines to identify multiple opportunities for drug repurposing: Primary screen for NB1643 cells (AID 1347099); note: nearly all actives have a fitted effect of over 50% in size
Summary of the method: as §2

Measured: Potency
Potency is the fitted concentration of half-maximal effect.

CC(C)C[C@@H](N)[C@H](O)C(=O)N[C@H](C(=O)N[C@H](C(=O)N[C@@H](CC(=O)O)C(=O)O)C(C)C)C(C)C
active: [8] 24.1 µM
not listed: [9] | [10]
inactive: all other assays above

CCCCCCOC(=O)N=C(N)c1ccc(NCc2nc3cc(C(=O)N(CCC(=O)OCC)c4ccccn4)ccc3n2C)cc1
active: [2] 18.7 µM | [3] 14.8 µM | [9] 29.6 µM
inactive: [1] | [8]

CC(C)c1c(C(=O)Nc2ccccc2)c(-c2ccccc2)c(-c2ccc(F)cc2)n1CC[C@H](O)C[C@@H](O)CC(=O)O
active: [1] 11.8 µM | [2] 16.6 µM | [3] 18.7 µM | [9] 23.5 µM | [6] 18.7 µM | [7] 6.62 µM | [10] 20.9 µM

O=C(NCCCCN1CCOCC1)c1cc2ccccc2o1
active: [8] 30.4 µM
not listed: [4] | [9]
inactive: all other assays above

COc1ccnc(CS(=O)c2nc3ccc(OC(F)F)cc3[nH]2)c1OC (stereo not drawn)
not listed: [9]
inactive: all other assays above

COc1cc(Nc2nc3ccccc3nc2NS(=O)(=O)c2ccc(NC(=O)c3ccc(C)c(OC)c3)cc2)cc(OC)c1
active: [1] 23.5 µM | [2] 23.5 µM | [3] 23.5 µM | [9] 26.4 µM | [5] 26.4 µM | [8] 24.1 µM
inactive: [10]

COc1ccc2c(c1)CC[C@H]1[C@@H]2CC[C@]2(C)[C@@H](NCCCCCCN3C(=O)C=CC3=O)CC[C@H]12
inactive: [1] | [2] | [9] | [4] | [5] | [6]

Fc1ccc(CNc2ncnc3ccc(F)cc23)cc1
inactive: [2] | [6] | [10]
active: [1] 7.43 µM | [3] 9.35 µM | [9] 16.6 µM

Cc1ccc(NC(=O)Nc2cc(C(F)(F)F)ccc2F)cc1Nc1ccc2c(c1)NC(=O)C2=Cc1ccc[nH]1
active: [1] 14.8 µM | [2] 10.5 µM | [3] 7.43 µM | [4] 24.3 µM | [5] 11.8 µM | [6] 23.5 µM | [7] 20.9 µM | [8] 30.4 µM | [10] 11.8 µM

CC(C)(CO)[C@@H](O)C(=O)NCCC(=O)O
not listed: [3] | [10]
inactive: all other assays above

CNc1nc(Nc2ccc(C(=O)N3CCOCC3)cc2OC)ncc1Cl
active: [10] 4.69 µM
not listed: [7] | [8] | [9]
inactive: all other assays above

CCCCn1c(=O)n(Cc2ccccc2F)c(=O)c2[nH]c(Cc3ccc(NC(C)=O)cc3)nc21
active: [1] 23.5 µM | [9] 10.5 µM | [8] 27.1 µM
not listed: [3] | [10]
inactive: all other assays above

COc1cc(N2CCN(C)CC2)ccc1Nc1nc(N)c(C(=O)c2c(Cl)cccc2Cl)s1
inactive: [1] | [2] | [6] | [7]
active: [3] 18.7 µM | [9] 16.6 µM | [10] 14.8 µM

C[C@@H](O)[C@H]1C(=O)N2C(C(=O)OCOC(=O)C(C)(C)C)=C(SC3CN(C4=NCCS4)C3)[C@H](C)[C@H]12
not listed: [3] | [10]
inactive: all other assays above

O=C1NC(=O)C(c2cnc3ccccn23)=C1c1cn2c3c(cccc13)CN(C(=O)N1CCOCC1)CC2
active: [1] 0.0235 µM | [2] 0.0235 µM | [9] 0.0235 µM | [4] 19.3 µM | [5] 0.0166 µM
inactive: [6]

C=CC[N+]1([C@H]2C[C@H]3[C@@H]4CC[C@H]5C[C@H](O)[C@@H](N6CCOCC6)C[C@]5(C)[C@@H]4CC[C@]3(C)[C@H]2OC(C)=O)CCCC1
not listed: [3] | [10]
inactive: all other assays above

COc1cccc(OC)c1-c1cc(C(=O)NC2(C(=O)O)C3CC4CC(C3)CC2C4)nn1-c1ccnc2cc(Cl)ccc12 (stereo not drawn)
inactive: [1] | [3] | [6] | [7]
active: [2] 26.4 µM | [9] 18.7 µM

O=C(c1ccc(C=Cc2n[nH]c3ccccc23)cc1)N1CCNCC1
active: [2] 4.18 µM | [9] 1.18 µM | [5] 3.72 µM
inactive: [1] | [4] | [6]

O[C@@H](COc1cccc2ncccc12)CN1CCN(C2c3ccccc3[C@@H]3[C@H](c4ccccc42)C3(F)F)CC1 (stereo partly drawn)
active: [1] 11.8 µM | [2] 3.35 µM | [3] 14.8 µM | [9] 9.35 µM | [5] 4.73 µM | [8] 15.2 µM | [10] 3.32 µM

CCC(=O)NCC[C@@H]1CCc2ccc3c(c21)CCO3
not listed: [3] | [7]
inactive: all other assays above

O=C(O)Cc1cccc(OCCCN(Cc2cccc(C(F)(F)F)c2Cl)CC(c2ccccc2)c2ccccc2)c1
active: [1] 14.8 µM | [2] 23.5 µM | [9] 6.62 µM | [4] 27.3 µM | [5] 23.5 µM | [8] 19.2 µM
inactive: [6] | [7] | [10]

Oc1cc(O)cc(C=Cc2ccc(O)c(O)c2)c1
active: [9] 5.26 µM | [5] 4.18 µM | [7] 5.26 µM | [10] 20.9 µM
inactive: [1] | [2] | [6]

CCC(c1ccc(O)cc1)C(CC)c1ccc(O)cc1 (stereo not drawn)
active: [1] 0.59 µM | [9] 1.05 µM
inactive: [2] | [8]

CCN1C[C@H](C)n2c(c(O)c3c(=O)n(Cc4ccc(F)c(Cl)c4)nc(C(=O)NC)c32)C1=O
not listed: [3] | [4] | [10]
inactive: all other assays above

CN1CCC(COc2cnc(-c3cccc(Cn4nc(-c5cccc(C#N)c5)ccc4=O)c3)nc2)CC1
active: [1] 23.5 µM | [2] 0.0083 µM | [9] 0.148 µM | [8] 24.1 µM
inactive: [4] | [6] | [7] | [10]

CCOC(=O)[C@@H](N)CCC(=O)N[C@@H](CSCc1ccccc1)C(=O)N[C@@H](C(=O)OCC)c1ccccc1
not listed: [3] | [9]
inactive: all other assays above

CC(=O)O[C@]1(C(C)=O)CC[C@H]2[C@@H]3C=C(Cl)C4=CC(=O)[C@@H]5C[C@H]5[C@]4(C)[C@@H]3CC[C@@]21C
inactive: [6]
active: [1] 18.7 µM | [2] 9.35 µM | [9] 7.43 µM | [5] 16.6 µM | [8] 12.1 µM | [10] 14.8 µM

O=C(c1ccc(F)c(F)c1Nc1ccc(I)cc1F)N1CC(O)([C@H]2CCCCN2)C1
active: [1] 18.7 µM | [2] 4.69 µM | [9] 1.48 µM | [4] 1.09 µM | [5] 1.66 µM | [7] 1.87 µM | [8] 6.07 µM

C[C@@H]1CC=CC=CC=CC=C[C@@H](O[C@@H]2O[C@H](C)[C@@H](O)[C@H](N)[C@H]2O)C[C@@H]2O[C@](O)(C[C@@H](O)C[C@@H]3O[C@@H]3C=CC(=O)O1)C[C@H](O)[C@@H]2C(=O)O
inactive: [2] | [6] | [7] | [8] | [10]
active: [1] 7.43 µM | [9] 8.33 µM

From PubChem BioAssay (NCATS)
